Calls of active or inactive are those of the source.

Assay [1] can be described thus: small molecules captured by biotinylated probe aFSTL3 – biochemical, small-molecule microarray, fluorescence 635/667, stem cell growth factor project, primary screen (AID 1064).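 Note: measures binding of the biotinylated anti-FSTL3 antibody to printed compounds.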 To be noted: higher = more signal.
The nature of assay [2]: binders from COS7 lysate, DM2A8 probe, primary screen, torsin A project, cell lysate, small-molecule microarray, fluorescence 635/667 (AID 1065). To be noted: higher = more signal, COS7 lysate expressing mutant human TOR1A.
A short description of assay [3]: small molecules captured by biotinylated probe aFGF2 – biochemical, small-molecule microarray, fluorescence 635/667, stem cell growth factor project, primary screen (AID 1067).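 Note: measures binding of biotinylated aFGF2 protein to printed compounds on slides; z-score merges feature fluorescence and signal-to-noise across triplicate slides.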 To be noted: higher = more signal.
Assay [4] in a line: small molecules captured by biotinylated probe aFGF10 – biochemical, small-molecule microarray, fluorescence 635/667, stem cell growth factor project, primary screen (AID 1071).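 Note: score merges 667 nm spot intensity and signal to noise from triplicate slides.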 To be noted: higher = more signal.
Assay [5] concerns the target Neurogenic locus notch homolog protein 2 (Homo sapiens) (UniProt Q04721). As to the kind of experiment: small molecules binding Notch2 protein – biochemical, small-molecule microarray, 635 nm fluorescence, stem cell growth factors, primary screen (AID 1073). To be noted: higher = more signal.
Assay [6] addresses Pro-neuregulin-1, membrane-bound isoform (Homo sapiens) (UniProt Q02297). As to the kind of experiment: small molecules binding neuregulin-1 protein – biochemical, small-molecule microarray, fluorescence 635/667, psychiatric disease protein project, primary screen (AID 1075).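 Note: score combines 667 nm spot fluorescence with signal to noise.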 To be noted: NRG1 binding, 635 nm fluorescence, higher = more signal.
Assay [7] relates to Neuregulin-1 EGF-like domain. Briefly: small molecules binding NRG1 EGF domain – biochemical, small-molecule microarray, 635 nm fluorescence, primary screen (AID 1081).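 Note: binding of the protein to compounds printed on small-molecule microarray slides.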 To be noted: higher = more signal.
Assay [8] can be described thus: FRG1 expression reporter modulators in myotubes – cell-based, C2C12 myotubes, firefly/Renilla luciferase, luminescence, FRG1 inhibition for FSHD, primary screen (AID 1084). To be noted: FRG1 promoter luciferase, higher = more signal, called active from +8 up or from −8 down.
Assay [9] in a line: small molecules captured by biotinylated probe aFST – biochemical, small-molecule microarray, fluorescence 635/667, stem cell growth factor project, primary screen (AID 1086).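 Note: score merges 667 nm fluorescence with signal-to-noise of each printed compound spot.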 To be noted: higher = more signal.
Assay [10] is described as follows: binders of probe aHhip on microarray, primary screen, stem cell growth factor project, biochemical, small-molecule microarray, fluorescence 635/667 (AID 1087).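 Note: score merges spot fluorescence at 667nm with spot signal to noise ratio.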 To be noted: higher = more signal.
In assay [11] the test system is PRMT1 (protein arginine N-methyltransferase 1). As to the kind of experiment: small molecules binding arginine methyltransferase PRMT1 – biochemical, small-molecule microarray, 635 nm fluorescence, primary screen (AID 1088).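 Note: binding of Prmt1 protein to compounds spotted on small-molecule microarray slides.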 To be noted: higher = more signal.
Assay [12] in a line: growth effects on S. cerevisiae YJM789 – YJM789 clinical isolate, OD600, 24 h, basal, primary screen (AID 1089).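 Note: growth of clinical yeast isolate S. cerevisiae YJM 789 seeded 1000 cells per well; test concentration not given here.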 To be noted: higher = more signal, called active from +8 up or from −8 down.
The nature of assay [13]: S. pombe growth modifiers, basal conditions – strain 972, OD600, 24 h, no modulator, primary screen (AID 1090).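 Note: basal condition with compound alone and no growth modifier present; test concentration not given here.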 To be noted: S. pombe 972 growth, higher = more signal, called active from +8 up or from −8 down.
Assay [14] is described as follows: budding yeast growth modifiers under rapamycin – strain BY4716, OD600, 96 h, primary screen (AID 1091). Note: test concentration not given here. To be noted: S. cerevisiae BY4716 + rapamycin, higher = more signal, called active from +8 up or from −8 down.
Assay [15] addresses Torsin-1A-interacting protein 2 (Homo sapiens) (UniProt Q8NFQ8). As to the kind of experiment: small molecules binding lysate-expressed LULL1 – cell lysate, human LULL1 lysate, 635/667 nm fluorescence, primary screen (AID 1092).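 Note: probe is lysate of COS7 cells overexpressing human LULL1; score merges per-feature 667 nm fluorescence with signal-to-noise.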 To be noted: small-molecule microarray, hLULL1 lysate binding, 635 nm fluorescence; higher = more signal.
Assay [16] is described as follows: optical density change of DRC41 E. coli – strain DRC41, OD650, 24 h, E. coli filamentation project, primary screen (AID 1093).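 Note: MC1000 strain lacking acrAB efflux and sulA so SOS filamentation is blocked; test concentration not given here.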 To be noted: E. coli DRC41 growth, higher = more signal, called active from +8 up or from −8 down.
A short description of assay [17]: probe aLefty2 binding to arrayed compounds – biochemical, biotinylated probe, 635/667 nm fluorescence, primary screen (AID 1094).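 Note: score merges spot fluorescence near 667 nm with spot signal-to-noise ratio.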 To be noted: small-molecule microarray, higher = more signal.
Assay [18] relates to Noggin (protein binding on small-molecule microarray). As to the kind of experiment: small molecules binding Noggin protein – biochemical, 635/667 nm fluorescence, primary screen (AID 1095).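 Note: score merges 667 nm feature fluorescence with signal to noise over triplicate slides.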 To be noted: 635 nm fluorescence, higher = more signal.
The target in assay [19] is Neurogenic locus notch homolog protein 3 (Homo sapiens) (UniProt Q9UM47). Briefly: small molecules binding NOTCH3 protein – biochemical, 635/667 nm fluorescence, primary screen (AID 1096). To be noted: small-molecule microarray, 635 nm fluorescence, higher = more signal.
Sequence of Neurogenic locus notch homolog protein 3 (Homo sapiens) (Q9UM47 whole entry, looked up): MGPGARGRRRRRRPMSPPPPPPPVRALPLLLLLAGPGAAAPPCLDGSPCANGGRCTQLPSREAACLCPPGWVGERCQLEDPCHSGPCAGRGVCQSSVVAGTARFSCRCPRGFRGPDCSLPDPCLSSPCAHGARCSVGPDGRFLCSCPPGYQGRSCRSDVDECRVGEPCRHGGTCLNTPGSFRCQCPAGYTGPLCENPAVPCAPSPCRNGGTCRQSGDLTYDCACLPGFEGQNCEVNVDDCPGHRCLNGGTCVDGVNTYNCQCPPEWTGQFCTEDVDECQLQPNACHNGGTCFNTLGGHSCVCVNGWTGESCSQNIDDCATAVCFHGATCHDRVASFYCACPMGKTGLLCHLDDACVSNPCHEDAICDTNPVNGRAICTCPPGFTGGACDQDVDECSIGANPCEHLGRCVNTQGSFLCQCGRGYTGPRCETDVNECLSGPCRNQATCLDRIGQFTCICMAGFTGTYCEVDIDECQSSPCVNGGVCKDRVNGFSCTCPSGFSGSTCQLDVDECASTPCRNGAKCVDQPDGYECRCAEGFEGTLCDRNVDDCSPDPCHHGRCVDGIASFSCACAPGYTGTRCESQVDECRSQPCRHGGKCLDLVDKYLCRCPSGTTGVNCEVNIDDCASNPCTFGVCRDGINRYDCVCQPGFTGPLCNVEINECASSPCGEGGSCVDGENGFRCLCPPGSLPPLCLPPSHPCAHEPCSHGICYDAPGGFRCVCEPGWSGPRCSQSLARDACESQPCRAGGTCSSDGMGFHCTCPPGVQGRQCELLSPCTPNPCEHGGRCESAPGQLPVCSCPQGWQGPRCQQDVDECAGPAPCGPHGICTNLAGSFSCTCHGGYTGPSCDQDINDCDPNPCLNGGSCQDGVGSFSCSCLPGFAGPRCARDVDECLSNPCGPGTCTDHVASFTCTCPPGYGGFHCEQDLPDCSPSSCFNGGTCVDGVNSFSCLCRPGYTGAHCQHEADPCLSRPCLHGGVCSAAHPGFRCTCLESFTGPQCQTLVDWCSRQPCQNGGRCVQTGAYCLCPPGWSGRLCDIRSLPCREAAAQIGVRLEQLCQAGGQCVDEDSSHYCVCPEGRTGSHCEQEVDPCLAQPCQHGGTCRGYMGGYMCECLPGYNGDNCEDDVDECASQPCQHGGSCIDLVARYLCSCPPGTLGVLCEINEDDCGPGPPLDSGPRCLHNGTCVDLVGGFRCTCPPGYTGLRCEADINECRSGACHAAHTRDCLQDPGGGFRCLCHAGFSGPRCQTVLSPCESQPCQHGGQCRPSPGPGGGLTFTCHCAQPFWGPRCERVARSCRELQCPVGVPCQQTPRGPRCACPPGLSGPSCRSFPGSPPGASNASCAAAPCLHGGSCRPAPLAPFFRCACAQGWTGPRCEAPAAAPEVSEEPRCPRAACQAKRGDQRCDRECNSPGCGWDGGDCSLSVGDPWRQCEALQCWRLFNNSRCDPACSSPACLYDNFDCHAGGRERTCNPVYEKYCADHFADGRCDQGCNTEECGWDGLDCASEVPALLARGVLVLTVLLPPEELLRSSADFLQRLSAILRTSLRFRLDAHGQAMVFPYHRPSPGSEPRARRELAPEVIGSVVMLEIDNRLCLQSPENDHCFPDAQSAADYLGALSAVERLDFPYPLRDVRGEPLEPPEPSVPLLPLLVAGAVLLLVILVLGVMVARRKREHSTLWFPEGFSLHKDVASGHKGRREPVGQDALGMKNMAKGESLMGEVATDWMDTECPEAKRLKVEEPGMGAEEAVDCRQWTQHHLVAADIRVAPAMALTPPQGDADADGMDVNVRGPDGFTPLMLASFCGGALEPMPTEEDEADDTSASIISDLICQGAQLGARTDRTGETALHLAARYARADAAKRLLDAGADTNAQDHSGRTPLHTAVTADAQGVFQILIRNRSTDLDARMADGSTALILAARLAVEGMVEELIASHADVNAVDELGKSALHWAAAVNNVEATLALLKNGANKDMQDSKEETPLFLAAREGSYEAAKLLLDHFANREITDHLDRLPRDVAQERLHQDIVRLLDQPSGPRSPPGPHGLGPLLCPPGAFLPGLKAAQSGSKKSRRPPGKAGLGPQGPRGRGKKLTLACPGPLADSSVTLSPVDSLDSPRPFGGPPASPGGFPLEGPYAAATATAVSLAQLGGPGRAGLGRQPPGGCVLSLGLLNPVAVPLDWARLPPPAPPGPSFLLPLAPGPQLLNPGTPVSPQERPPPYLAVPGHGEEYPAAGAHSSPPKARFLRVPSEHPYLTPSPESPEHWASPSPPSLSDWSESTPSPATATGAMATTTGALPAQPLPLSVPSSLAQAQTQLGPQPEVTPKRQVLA
Assay [20] is described as follows: probe aEGFR binding to arrayed compounds – biochemical, biotinylated probe, 635/667 nm fluorescence, primary screen (AID 1097).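 Note: probe is a biotinylated anti-EGFR antibody binding compounds printed on slides; score combines fluorescence near 667 nm and signal to noise of each spot.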 To be noted: small-molecule microarray, higher = more signal.

Sequence of Torsin-1A-interacting protein 2 (Homo sapiens) (Q8NFQ8 whole entry, looked up): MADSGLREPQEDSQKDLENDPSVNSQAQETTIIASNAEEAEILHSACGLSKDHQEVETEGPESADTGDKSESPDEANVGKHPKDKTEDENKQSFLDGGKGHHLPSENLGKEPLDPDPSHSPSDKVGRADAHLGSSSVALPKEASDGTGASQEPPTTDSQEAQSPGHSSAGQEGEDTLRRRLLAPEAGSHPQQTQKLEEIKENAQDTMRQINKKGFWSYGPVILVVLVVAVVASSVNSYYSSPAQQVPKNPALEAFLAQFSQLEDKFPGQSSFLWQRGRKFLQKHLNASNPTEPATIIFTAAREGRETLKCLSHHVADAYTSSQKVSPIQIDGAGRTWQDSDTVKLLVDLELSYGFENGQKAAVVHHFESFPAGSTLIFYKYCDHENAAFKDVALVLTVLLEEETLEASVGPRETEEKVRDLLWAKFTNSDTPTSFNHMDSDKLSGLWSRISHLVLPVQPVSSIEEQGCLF
Sequence of Pro-neuregulin-1, membrane-bound isoform (Homo sapiens) (Q02297 whole entry, looked up, the tested form may be a part, canonical isoform): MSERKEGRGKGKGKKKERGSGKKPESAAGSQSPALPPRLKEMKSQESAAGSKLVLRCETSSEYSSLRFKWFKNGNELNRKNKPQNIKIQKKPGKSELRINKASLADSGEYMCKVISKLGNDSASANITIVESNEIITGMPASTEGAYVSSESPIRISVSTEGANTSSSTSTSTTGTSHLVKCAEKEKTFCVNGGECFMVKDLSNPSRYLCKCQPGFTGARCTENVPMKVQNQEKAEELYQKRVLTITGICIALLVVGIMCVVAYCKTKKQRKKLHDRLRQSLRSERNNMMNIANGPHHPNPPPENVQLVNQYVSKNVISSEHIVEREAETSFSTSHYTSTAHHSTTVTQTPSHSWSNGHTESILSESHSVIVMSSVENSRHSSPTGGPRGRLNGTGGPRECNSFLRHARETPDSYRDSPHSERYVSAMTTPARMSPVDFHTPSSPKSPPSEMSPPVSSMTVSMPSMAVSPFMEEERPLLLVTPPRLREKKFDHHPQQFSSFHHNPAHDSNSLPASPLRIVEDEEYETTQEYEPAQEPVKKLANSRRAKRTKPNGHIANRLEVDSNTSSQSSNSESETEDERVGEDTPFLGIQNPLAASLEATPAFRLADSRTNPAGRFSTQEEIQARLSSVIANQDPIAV

Consider `CN(C)C(=O)[C@]1(Cc2ccccc2CN=[N+]=[N-])N=C(c2ccc(OCCCO)cc2)O[C@@H]1c1ccccc1N=[N+]=[N-]`, for which the composite z-score was 0.168 in assay [1]; 0.142 in assay [2]; 0.117 in assay [3]; 0.41 in assay [4]; 1.49 in [5]; 1.85 in assay [6]. Further, the composite z-score in assay [7] is 1.22; in assay [9], 1.22; in [10] it was -0.264; in assay [11] it was 1.48; in assay [15] it was 3.43; in assay [17] it was 0.0369. For the same molecule, the figures for the composite z-score in assay [18], in assay [19] and in assay [20] were 0.317, 0.618 and 0.0427, respectively. Moreover, the z-score in [8] is -1.04 (inactive); in assay [12], -1.73 (inactive); in assay [13], 0.498 (inactive); in assay [14], 12.9 (active); in [16] it was -0.0046 (inactive).

For the molecule `O=C1NC(=O)C2C1C=CC(C(O)c1ccc(F)cc1)N2Nc1ccccn1` (stereo not given), the composite z-score was 0.22 in [1]; 0.472 in assay [2]; -0.0634 in assay [3]; 0.354 in [4]; 0.999 in assay [5]; 0.906 in [6]. Moreover, the composite z-score in assay [7] is 0.957; in assay [9], 0.0731; in assay [10] it was -0.284; in assay [11] it was 0.477; in assay [15], 2.64; in [17] it was -0.103. Further, the figures for the composite z-score in assay [18], in assay [19] and in [20] were -0.0682, -0.0883 and -0.0271, respectively. In addition, the z-score is 0.632 (inactive) in assay [8]; 0.128 (inactive) in assay [12]; 0.42 (inactive) in assay [13]; 0.333 (inactive) in assay [14]; -1.83 (inactive) in [16].

`COCCOC(=O)N1C(=O)[C@@]2(c3cc(C#CCCO)ccc31)[C@H](C(=O)N1CCN(c3ncccn3)CC1)[C@H]1C(=O)O[C@H](c3ccccc3)[C@H](c3ccccc3)N1[C@@H]2c1ccc(O)cc1`: the composite z-score in [1] was -0.782; in assay [2], 0.219; in assay [3], 0.0243; in [4], 0.534; in assay [5], 0.376; in assay [6], 0.926. Besides, the composite z-score in assay [7] is 1.24; in assay [9], -0.3; in assay [10], -0.367; in assay [11], 1.54; in [15], 2.04; in assay [17], -0.299. Besides, the composite z-score in assay [18] was 0.865; in assay [19], 0.945; in [20], -0.219. In addition, the z-score in assay [8] was -1.3 (inactive); in assay [12] it was 0.114 (inactive); in assay [13], -0.161 (inactive); in [14] it was 1.63 (inactive); in assay [16] it was 1.49 (inactive).

`CCCC[C@H]1OB(O)C[C@H]2C1=C(COC)C[C@H]1C(=O)C=CC(=O)[C@H]12`: the composite z-score in assay [1] is -0.54; in assay [2] it was 0.007; in [3], -0.0582; in assay [4], 0.183; in assay [5] it was 0.861; in [6] it was -0.279. Also, the composite z-score was -0.0265 in [7]; 0.534 in [9]; 0.206 in assay [10]; 1.42 in assay [11]; 0.117 in assay [15]; -0.0798 in assay [17]. The figures for the composite z-score in assay [18], in [19] and in [20] were 0.747, 0.936 and -0.071, respectively. The z-score in assay [8] is 0.254 (inactive); in [12] it was 0.275 (inactive); in assay [13] it was -1.56 (inactive); in assay [14], -0.293 (inactive); in assay [16], 0.898 (inactive).

Turning to `CCC[C@@H]1[C@@H](Sc2ccccc2)[C@@H](C(=O)O)[C@H](c2ccc(C)cc2)N1S(=O)(=O)c1ccc(C)cc1`, the composite z-score is -0.259 in [1]; 0.175 in [2]; 0.0213 in [3]; 0.894 in [4]; 1.67 in assay [5]; 1.15 in assay [6]. Besides, the composite z-score in assay [7] was 1.34; in assay [9], 1.11; in [10], -0.0618; in assay [11] it was 1.56; in assay [15], 3.45; in assay [17] it was 0.114. The results for the composite z-score in [18], in assay [19] and in assay [20] were 1.05, 1.04 and 0.129, respectively. Besides, the z-score was -4.1 (inactive) in assay [8]; -0.994 (inactive) in assay [12]; 0.674 (inactive) in [13]; -0.698 (inactive) in [14]; -0.131 (inactive) in assay [16].

Source of the values: PubChem BioAssay.
